# From PubChem BioAssay (NCATS)
# Several values for one entry are separate records, joined by “and”; a condition that tells them apart may be missing. Identical values can stand only once. Records with an inconclusive call do not appear. Entries that show only a call come without a potency. Some structures have more than one record in an assay (separate samples or runs), and their calls can disagree. Activity calls are given as the source filed them. Unless noted, the call rests on the fitted dose curve.
# What was measured:
# [1] = target: Estrogen receptor (Homo sapiens) (UniProt P03372); assay: qHTS assay for small molecule antagonists of estrogen receptor alpha signaling (AID 588513; active means well fitted curve in the direction sought with a large enough effect in the signal ratio, with a control signal flat, not every such curve was filed as active; the % refers to the signal ratio; further: potency means the concentration at half of the fitted maximal effect)
# Procedure, shortened: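 Cells were plated at 5000/well and incubated 4 h at 37 C. Compounds were added as 1:2 dilution series, duplicates. 17-beta-estradiol (0.5nM final) was added for 18 h before CCF4 detection.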
# [2] = target: Bile acid receptor (Homo sapiens) (UniProt Q96RI1); assay: qHTS assay for small molecule antagonists of farnesoid X receptor signaling (AID 588526)
# Procedure, shortened: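 Concentration-response titrations were fitted to the Hill equation for half-maximal inhibition and maximal response, with data normalised to 50 uM chenodeoxycholic acid and DMSO control wells. Cells: FXR-UAS-bla HEK293T, dialyzed FBS.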
# [3] = target: Glucocorticoid receptor (Homo sapiens) (UniProt P04150); assay: qHTS assay for small molecule agonists of glucocorticoid receptor signaling (AID 588532; active means well fitted curve in the direction sought with a large enough effect in the signal ratio, with a control signal flat; the % refers to the signal ratio); conditions: HeLa MMTV-bla, beta-lactamase ratio, agonist, 18 h; stronger effect = higher value; percent of dexamethasone control, DMSO zero
# Procedure, shortened: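 Stimulation of a glucocorticoid response element-driven beta-lactamase gene was measured in HeLa cells. Responses were scaled between DMSO basal and 0.1 uM dexamethasone, then fitted for half-maximal stimulation.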
# [4] = target: Glucocorticoid receptor (Homo sapiens) (UniProt P04150); assay: qHTS assay for small molecule antagonists of glucocorticoid receptor signaling (AID 588533; active means well fitted inhibition curve with a large enough effect in the signal ratio, with a control signal flat, not every such curve was filed as active; the % refers to the signal ratio;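 further: cells stimulated with 2 nM dexamethasone as agonist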; further: potency means the concentration at half of the fitted maximal effect)
# Procedure, shortened: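 Antagonist-mode qHTS: compound titrations added to GRE-bla HeLa cells, then dexamethasone 2 nM final; 18 h, 37 C. CCF4 FRET fluorescence normalized to dexamethasone and DMSO; IC50 from Hill fit.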
# [5] = qHTS assay for small molecule antagonists of peroxisome proliferator-activated receptor delta signaling (AID 588535; active means well fitted inhibition curve with a large enough effect in the signal ratio, with a control signal flat, not every such curve was filed as active; the % refers to the signal ratio;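 on max response: cells co-treated with a PPAR-delta agonist as stimulator during compound exposure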); conditions: HEK293T PPARd-UAS-bla, beta-lactamase FRET ratio, 18 h; 460 nm channel
# Procedure, shortened: (§1)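 Inhibition of PPAR-delta response element-driven beta-lactamase expression is measured in HEK293T cells exposed to a compound titration series for 18 hrs at 37 C. Half-maximal inhibition comes from Hill equation fitting.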
# [6] = target: Peroxisome proliferator-activated receptor delta (Homo sapiens) (UniProt Q03181); assay: as above
# Procedure, shortened: as §1
# [7] = target: DNA dC->dU-editing enzyme APOBEC-3G (Homo sapiens) (UniProt Q9HC16); assay: qHTS for inhibitors of Vif-A3G interactions: Validation (AID 588379; active means well fitted curve in the direction sought with a large enough effect; an effect the other way counts as inactive or inconclusive)
# Procedure, shortened: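 Yellow fluorescence (Ex 488, Em 500-530) of Vif-coexpressing HeLa A3G-eYFP cells, scanned by Acumen cytometer, reports blocked A3G degradation. Cells plated at 700/well overnight at 37 deg C before compound addition, then a further overnight compound incubation at 37 deg C.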
# [8] = qHTS for Inhibitors of ATXN expression: Validation (AID 588378; active means well fitted curve in the direction sought with a large enough effect; an effect the other way counts as inactive or inconclusive; further: series mostly up to about 57 µM; nearly all actives have a fitted effect of over 75% in size)
# Procedure, shortened: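 Validation of ATXN2 expression inhibitors uses a cell-based luciferase fusion reporter in HEK293 cells, with 24 h compound exposure and paired viability (fluorescence) and reporter (luminescence) end-point reads.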
# [9] = target: Androgen receptor (Homo sapiens) (UniProt P10275); assay: qHTS assay for small molecule agonists of androgen receptor signaling (AID 588515; active means well fitted curve in the direction sought with a large enough effect in the signal ratio, with a control signal flat; the % refers to the signal ratio); conditions: AR-UAS-bla HEK293, beta-lactamase ratio, agonist 16 h; stronger effect = higher value
# Procedure, shortened: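 Stimulation of an AR-responsive β-lactamase reporter in GripTite HEK293 cells was measured after 16 h compound exposure at 37 °C, via CCF4 fluorescence after 2 h RT. EC50 from Hill fits, normalized to R1881 at 30 nM.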
# Chain of Estrogen receptor (Homo sapiens) (P03372 whole entry, looked up): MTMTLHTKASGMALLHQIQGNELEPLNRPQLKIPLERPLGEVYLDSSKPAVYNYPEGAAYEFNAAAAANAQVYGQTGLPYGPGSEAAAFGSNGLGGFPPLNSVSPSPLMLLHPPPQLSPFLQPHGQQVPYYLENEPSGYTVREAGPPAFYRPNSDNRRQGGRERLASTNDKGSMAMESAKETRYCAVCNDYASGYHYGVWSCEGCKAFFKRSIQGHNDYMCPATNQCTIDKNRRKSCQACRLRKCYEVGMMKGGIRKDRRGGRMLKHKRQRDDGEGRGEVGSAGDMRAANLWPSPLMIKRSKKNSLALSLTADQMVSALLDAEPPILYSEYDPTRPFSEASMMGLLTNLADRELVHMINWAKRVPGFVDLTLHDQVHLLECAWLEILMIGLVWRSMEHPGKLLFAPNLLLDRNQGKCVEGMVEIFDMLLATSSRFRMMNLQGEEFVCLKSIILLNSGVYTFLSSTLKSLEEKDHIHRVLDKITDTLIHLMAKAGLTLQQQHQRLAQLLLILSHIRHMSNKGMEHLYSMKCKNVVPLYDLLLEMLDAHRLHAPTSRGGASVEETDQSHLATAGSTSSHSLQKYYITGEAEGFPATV
# Chain of Glucocorticoid receptor (Homo sapiens) (P04150 whole entry, looked up): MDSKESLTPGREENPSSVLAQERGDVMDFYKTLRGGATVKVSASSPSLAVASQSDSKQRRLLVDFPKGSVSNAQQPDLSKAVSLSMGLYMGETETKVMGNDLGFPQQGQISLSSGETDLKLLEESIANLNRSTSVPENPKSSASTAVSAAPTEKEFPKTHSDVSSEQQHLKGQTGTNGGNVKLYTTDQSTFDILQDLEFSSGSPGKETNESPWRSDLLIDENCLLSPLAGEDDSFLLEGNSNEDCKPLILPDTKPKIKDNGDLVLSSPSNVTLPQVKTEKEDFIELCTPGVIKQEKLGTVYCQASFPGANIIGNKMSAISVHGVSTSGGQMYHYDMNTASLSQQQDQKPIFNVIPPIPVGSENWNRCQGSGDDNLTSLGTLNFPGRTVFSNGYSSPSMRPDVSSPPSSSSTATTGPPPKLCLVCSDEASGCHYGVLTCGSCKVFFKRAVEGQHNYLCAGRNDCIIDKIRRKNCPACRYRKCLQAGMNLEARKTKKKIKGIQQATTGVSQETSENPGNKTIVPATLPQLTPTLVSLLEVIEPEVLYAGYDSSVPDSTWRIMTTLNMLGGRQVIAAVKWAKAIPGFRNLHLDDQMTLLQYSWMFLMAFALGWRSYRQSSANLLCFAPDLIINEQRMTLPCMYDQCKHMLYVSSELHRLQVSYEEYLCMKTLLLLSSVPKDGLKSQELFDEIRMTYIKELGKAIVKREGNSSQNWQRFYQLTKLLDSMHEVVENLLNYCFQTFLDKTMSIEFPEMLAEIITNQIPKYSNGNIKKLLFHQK
# Chain of Peroxisome proliferator-activated receptor delta (Homo sapiens) (Q03181 whole entry, looked up): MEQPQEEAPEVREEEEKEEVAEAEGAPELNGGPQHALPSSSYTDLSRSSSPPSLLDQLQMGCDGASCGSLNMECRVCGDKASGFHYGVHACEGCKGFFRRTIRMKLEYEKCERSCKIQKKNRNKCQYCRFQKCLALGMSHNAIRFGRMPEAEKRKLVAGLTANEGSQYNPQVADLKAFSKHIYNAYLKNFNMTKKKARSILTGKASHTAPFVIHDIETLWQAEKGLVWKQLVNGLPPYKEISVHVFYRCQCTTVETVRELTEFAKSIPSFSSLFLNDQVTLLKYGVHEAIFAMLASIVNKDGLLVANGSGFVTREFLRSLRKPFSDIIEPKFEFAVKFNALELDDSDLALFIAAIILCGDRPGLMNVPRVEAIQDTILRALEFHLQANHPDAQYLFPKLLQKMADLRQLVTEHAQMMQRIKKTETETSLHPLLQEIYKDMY
# Chain of Bile acid receptor (Homo sapiens) (Q96RI1 whole entry, looked up): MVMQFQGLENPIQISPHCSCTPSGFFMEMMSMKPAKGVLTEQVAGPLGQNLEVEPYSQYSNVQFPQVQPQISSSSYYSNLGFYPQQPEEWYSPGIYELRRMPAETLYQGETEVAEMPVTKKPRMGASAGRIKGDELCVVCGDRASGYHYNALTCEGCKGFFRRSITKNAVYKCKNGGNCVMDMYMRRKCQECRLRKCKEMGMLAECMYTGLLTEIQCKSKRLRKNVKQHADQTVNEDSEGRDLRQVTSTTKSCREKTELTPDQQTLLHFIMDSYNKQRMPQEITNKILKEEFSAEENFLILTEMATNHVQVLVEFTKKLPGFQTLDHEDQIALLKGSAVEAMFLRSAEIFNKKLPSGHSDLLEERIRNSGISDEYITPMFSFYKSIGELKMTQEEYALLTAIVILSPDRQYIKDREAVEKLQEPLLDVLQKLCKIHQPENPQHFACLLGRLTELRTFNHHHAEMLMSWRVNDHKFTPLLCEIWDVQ
# Chain of DNA dC->dU-editing enzyme APOBEC-3G (Homo sapiens) (Q9HC16 whole entry, looked up): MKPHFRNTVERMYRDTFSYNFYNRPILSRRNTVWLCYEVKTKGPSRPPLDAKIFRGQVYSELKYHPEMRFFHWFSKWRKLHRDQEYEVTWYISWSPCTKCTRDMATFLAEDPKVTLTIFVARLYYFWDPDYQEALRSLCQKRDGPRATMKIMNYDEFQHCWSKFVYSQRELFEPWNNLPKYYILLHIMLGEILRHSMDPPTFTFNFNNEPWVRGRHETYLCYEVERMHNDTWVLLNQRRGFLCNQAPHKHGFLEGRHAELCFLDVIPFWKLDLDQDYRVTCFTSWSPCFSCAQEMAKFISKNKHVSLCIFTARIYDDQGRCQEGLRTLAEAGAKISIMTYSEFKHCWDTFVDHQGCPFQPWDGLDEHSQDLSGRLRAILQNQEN
# Chain of Androgen receptor (Homo sapiens) (P10275 whole entry, looked up): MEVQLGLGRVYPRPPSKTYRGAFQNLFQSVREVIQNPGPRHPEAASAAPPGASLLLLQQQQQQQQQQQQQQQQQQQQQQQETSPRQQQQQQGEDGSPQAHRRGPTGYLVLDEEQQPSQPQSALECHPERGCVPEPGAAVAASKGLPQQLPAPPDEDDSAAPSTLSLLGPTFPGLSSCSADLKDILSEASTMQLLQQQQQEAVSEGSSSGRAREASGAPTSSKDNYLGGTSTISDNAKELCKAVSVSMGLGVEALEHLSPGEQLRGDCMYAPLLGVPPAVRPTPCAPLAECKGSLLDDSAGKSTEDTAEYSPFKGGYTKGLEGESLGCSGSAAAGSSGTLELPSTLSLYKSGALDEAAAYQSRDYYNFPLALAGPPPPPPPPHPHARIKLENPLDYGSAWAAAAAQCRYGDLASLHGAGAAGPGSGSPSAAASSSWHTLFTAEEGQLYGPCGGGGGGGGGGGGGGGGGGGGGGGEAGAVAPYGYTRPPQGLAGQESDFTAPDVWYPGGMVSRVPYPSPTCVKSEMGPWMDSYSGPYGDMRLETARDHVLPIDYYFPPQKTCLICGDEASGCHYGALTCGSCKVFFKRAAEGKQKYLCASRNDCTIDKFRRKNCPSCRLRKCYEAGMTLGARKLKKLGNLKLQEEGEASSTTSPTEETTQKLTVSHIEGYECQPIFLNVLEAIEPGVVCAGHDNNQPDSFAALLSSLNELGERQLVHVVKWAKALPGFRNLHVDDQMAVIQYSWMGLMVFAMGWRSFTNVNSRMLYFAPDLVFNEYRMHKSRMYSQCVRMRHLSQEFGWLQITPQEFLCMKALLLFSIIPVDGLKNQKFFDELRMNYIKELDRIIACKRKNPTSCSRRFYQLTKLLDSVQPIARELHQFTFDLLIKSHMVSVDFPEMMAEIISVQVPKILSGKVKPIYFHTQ
smiles,measurement,setting,value
NCCO/C=C/[C@H](N)C(=O)O,Potency,[1],inactive
same,outcome,[2],inactive
same,activation,[3],-5.2% (inactive)
same,Potency,[4],inactive
same,max response,[5],-3.12%
same,outcome,[6],inactive
C[C@H](CCC(=O)O)[C@H]1CC[C@H]2[C@@H]3CC[C@@H]4C[C@H](O)CC[C@]4(C)[C@H]3C[C@H](O)[C@]12C,Potency,[1],inactive
same,outcome,[2],inactive
same,activation,[3],-6.09% (inactive)
Nc1ccc(N=Nc2ccccc2)c(N)n1,Potency,[1],inactive and 35.5 µM [inhibitor] (active)
same,activation,[3],-10.4% (inactive) and 1.07% (inactive)
same,Potency,[4],inactive
same,max response,[5],-2.71% and -25%
same,outcome,[6],inactive
C[C@H]1O[C@@H](O[C@H]2[C@@H](O)C[C@H](O[C@H]3[C@@H](O)C[C@H](O[C@H]4CC[C@@]5(C)[C@H](CC[C@@H]6[C@@H]5C[C@@H](O)[C@]5(C)[C@@H](C7=CC(=O)OC7)CC[C@]65O)C4)O[C@@H]3C)O[C@@H]2C)C[C@H](O)[C@@H]1O,outcome,[7],inactive
same,activation,[3],-7.98% (inactive)
same,Potency,[4],1 µM (active) and 562 nM (active)
C=C(C)C1CC=C(C)CC1 (stereo unspecified),Potency,[1],inactive
same,activation,[3],-1.86% (inactive) and -2.03% (inactive)
same,Potency,[4],inactive
Oc1ccc(/C=C/c2cc(O)cc(O)c2)cc1,outcome,[8],inactive
same,outcome,[7],inactive
same,Potency,[1],31.6 µM [inhibitor] (active)
c1ccc2ccccc2c1,Potency,[1],inactive
same,outcome,[2],inactive
same,max response,[5],-2.63% and 30.7%
same,outcome,[6],inactive
OCl,Potency,[1],inactive
same,outcome,[2],inactive
same,activation,[3],-3.26% (inactive)
same,max response,[5],-10.3%
same,outcome,[6],inactive
CC(C)(C)CC(C)(C)c1ccc(OCCO)cc1,Potency,[1],inactive
same,activation,[9],-21% (inactive)
same,activation,[3],12% (inactive)
CC[C@H]1OC(=O)[C@H](C)[C@@H](O[C@H]2C[C@@](C)(OC)[C@@H](O)[C@H](C)O2)[C@H](C)[C@@H](O[C@@H]2O[C@H](C)C[C@H](N(C)C)[C@H]2O)[C@](C)(O)C[C@@H](C)CN(C)[C@H](C)[C@@H](O)[C@]1(C)O,Potency,[1],inactive
